# Assay outcomes (PubChem BioAssay)
# An excerpt weighted towards active compounds, which were near 6.1% of everything screened.
# D1 agonist – activates the human D1 dopamine receptor; P21728; HEK293 T-REx D1 cells, calcium flux, agonist mode; activation, % at 2 µM; actives 1% (n = 360,000); AID 504660; in the data active = activation above about 30%
# Target sequence (P21728 whole entry, looked up): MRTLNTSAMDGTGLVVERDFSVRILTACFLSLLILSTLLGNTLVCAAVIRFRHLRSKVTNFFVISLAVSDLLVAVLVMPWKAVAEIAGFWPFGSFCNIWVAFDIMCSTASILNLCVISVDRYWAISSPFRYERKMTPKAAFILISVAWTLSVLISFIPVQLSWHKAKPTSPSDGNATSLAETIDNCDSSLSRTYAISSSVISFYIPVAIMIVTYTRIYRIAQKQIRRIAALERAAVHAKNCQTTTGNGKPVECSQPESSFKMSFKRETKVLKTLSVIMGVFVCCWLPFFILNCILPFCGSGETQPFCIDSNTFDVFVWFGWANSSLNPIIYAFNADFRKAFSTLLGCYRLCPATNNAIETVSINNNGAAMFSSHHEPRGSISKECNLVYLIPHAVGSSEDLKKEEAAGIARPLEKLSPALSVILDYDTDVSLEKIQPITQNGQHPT
#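 Agonism was scored from calcium flux recorded over 180 s (1 read/s) after pintool compound addition, following a 10-cycle baseline. Cells were inducible force-coupled HEK293 TREx D1, plated overnight at 30 C and loaded with no-wash calcium dye.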
# DRD3 agonist – activates the human D3 dopamine receptor; P35462; D3R DiscoveRx beta-arrestin cells, luminescence, 90 min; max activation, %; actives 0.58% (n = 410,000); in the data active = max activation above about 30%
#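 Cells at 1500/well, incubated overnight, then treated with pinned compounds (dopamine as control) for 90 min at 37 degrees C. DiscoveRx reagent added for 30 - 60 minutes at room temperature; luminescence read.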
# D3 antag – blocks the human D3 dopamine receptor. P35462. D3R cells, DiscoveRx beta-arrestin luminescence, antagonist mode; hits give low values. max response, negative = inhibition, %. actives 2.5% (n = 360,000); in the data active = max response below about -50%; inconclusive = no clear call, values can overlap the other calls
#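 Cells plated overnight at 1500 cells/well, then exposed to library compounds with dopamine controls for 90 minutes at 37 degrees C. DiscoveRx reagent added for 30–60 minutes at room temperature; luminescence read, quantitative HTS format.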
# D1 antag – antagonists of human D1 dopamine receptor. HEK293 TREx D1 cells, calcium flux, dopamine EC80; hits give low values. AID 504652. activity change, negative = inhibition, % at 10 µM. P21728. actives 3.2% (n = 360,000); in the data active = activity change below about -30%
#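 Inducible Hek293 Trex D1 cells (tetracycline, overnight, 30 C). Calcium dye 30–90 min RT. Antagonist mode: EC80 dopamine added after 180 s compound read.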
# D1 PAM – human D1 dopamine receptor positive modulation | HEK293 TREx D1 cells, calcium flux, dopamine EC20 potentiation | potentiation, % at 10 µM | actives 0.036% (n = 360,000); in the data active = potentiation above about 30%
# A number is an active result; . = inactive; ? = inconclusive; / = not tested or not shown.
SMILES,D1 agonist,DRD3 agonist,D3 antag,D1 antag,D1 PAM
O=C(Nc1cc(S(=O)(=O)N2CCCCC2)ccc1O)c1ccccc1NS(=O)(=O)c1ccc(F)cc1,.,.,.,.,.
CC(C)CNC(=S)NNC(=O)c1csc2c1CCC(C)C2 (centres undefined),.,.,-55.0,.,.
CC(=O)N1CCc2c(sc(NC(=O)c3ccc([N+](=O)[O-])o3)c2C(N)=O)C1,/,.,-91,/,/
CCOC(=O)CC(NC(=O)c1cc2c(=O)n3cccc(C)c3nc2s1)c1ccc(OCC)c(OC)c1 (centres undefined),.,.,/,.,.
Fc1ccc2cnc(-c3ccccc3)c(-c3cccc(C(F)(F)F)c3)c2c1,.,.,-64.0,/,.
O=C1NC(=O)/C(=C\c2ccccc2Oc2ccc(F)c(F)c2)S1,.,.,.,-34,.
Cc1ccc(-c2nn(-c3ccccc3)cc2/C=N/NS(=O)(=O)c2ccccc2)cc1,.,.,-54,.,.
Cc1ccc(-n2ccnc(NCc3ccccc3)c2=O)cc1C,.,.,/,-35.3,.
Cc1ccc(S(=O)(=O)Nc2ccc(NC(=O)CN3CCCCC3)cc2)cc1,.,.,-60.3,.,.
CCOC(=O)N1CCC(N2CCN(c3ccccc3)CC2)CC1,.,35,.,.,.
CCCC(=O)N(Cc1cc2cc(OC)ccc2[nH]c1=O)c1ccccc1OC,/,.,.,/,/
CN(C)CCNC(=O)C1CCN(Cc2cc3ccccc3n2Cc2ccccc2)CC1,39.0,.,/,.,.
O=C1CCCC(=O)N1c1ccc(N2CCN(c3ccccc3)CC2)c([N+](=O)[O-])c1,.,.,.,-45.6,.
Cc1cccc(CN2CCN(C3CN(Cc4ccc(F)cc4)S(=O)(=O)C3)CC2)c1 (centres undefined),/,.,.,/,/
CCN(C(=O)c1c(C)oc2ncn(CC(C)C)c(=O)c12)c1cccc(Cl)c1,.,.,/,.,.
O=c1c2ccccc2c2ccccc2c(=O)n1Cc1cccnc1,.,.,-107.6,.,.
Cc1ccc(/C=C2/NC(=O)N(Cc3ccccc3)C2=O)s1,.,.,.,-39.7,.
C#CCNC(=O)C1=C[C@@H](C2CCCCC2)C[C@@H](OCc2ccc(CO)cc2)O1,.,.,.,.,.
CCc1ccc(-c2nc(CS(=O)CC(=O)O)c(C)o2)cc1 (centres undefined),.,.,.,.,.
O=C(CSc1nccc(-c2cccs2)n1)Nc1ccc(F)c(Cl)c1,.,.,.,-39.0,.
CCOC(=O)c1cc(C)sc1NC(=O)CN1CCN(C(=O)c2ccco2)CC1,.,.,.,.,.
COC(=O)C1=C(C)N(C(C)C)C(=O)C1(NC(=O)c1ccc(C(C)(C)C)cc1)C(F)(F)F (centres undefined),.,.,/,.,.
O=C(COc1ccc(Cl)cc1)Nc1nnc(C2=COCCO2)o1,.,.,.,.,.
O=C(C1CCCN1S(=O)(=O)c1cccc2cccnc12)N1CCc2ccccc21 (centres undefined),.,.,.,.,.
O=C(Cc1cccc(C(F)(F)F)c1)NCc1cccc(Cl)c1,.,.,.,.,.
SMILES,D1 agonist,DRD3 agonist,D3 antag,D1 antag,D1 PAM
CCOc1cc(/C=N/NC(=O)c2cc(-c3cccc(OC)c3)nc3ccccc23)ccc1O,/,35.1,.,/,/
O=C(CSc1cc([N+](=O)[O-])cc(S(=O)(=O)Cc2ccccc2)c1)NC1CC1,.,.,.,-40,.
CSCCNC(=O)c1ccc(OC2CCN(CCc3ccccc3)CC2)cc1,.,.,-78.6,.,.
O=C(Nc1ccc(F)cc1F)Nc1csc2ccccc12,.,.,.,-33.4,.
O=C(O)[C@@H]1C[C@H](CP(=O)(O)O)CCN1,/,.,/,/,/
Cc1[nH]cnc1CSCc1ccc(Cl)cc1,36,.,.,.,.
CN1CCN(C(=O)c2cccc3c(-c4ccc(F)c(F)c4)coc23)CC1,/,.,-100.5,/,/
Cc1ccc(CNC(=O)CN(C2CCCCC2)S(C)(=O)=O)cc1,.,.,.,.,.
CCOc1ccc2noc3c2c1C(=O)c1ccccc1-3,98,.,.,.,.
